Experimental data taken from publication PMC7862700, “An all-to-all approach to the identification of sequence-specific readers for epigenetic DNA modifications on cytosine”.

Assays:
Assay in all cases: DAPPL (digital affinity profiling via proximity ligation, sequencing); 10 mM Tris-HCl pH 7.5, 50 mM NaCl, 1 mM DTT, 4% glycerol, room temperature, 30 min; GST-TFs on glutathione beads, 16-mer random dsDNA library, 0.1% formaldehyde crosslink after washing; high values mean tight binding
[1] = molecular target: T1, FEV (Homo sapiens, UniProt Q99581 1-238); conditions: protein: recombinant; tags: N-terminal GST; dsDNA, one strand shown
T1 sequence: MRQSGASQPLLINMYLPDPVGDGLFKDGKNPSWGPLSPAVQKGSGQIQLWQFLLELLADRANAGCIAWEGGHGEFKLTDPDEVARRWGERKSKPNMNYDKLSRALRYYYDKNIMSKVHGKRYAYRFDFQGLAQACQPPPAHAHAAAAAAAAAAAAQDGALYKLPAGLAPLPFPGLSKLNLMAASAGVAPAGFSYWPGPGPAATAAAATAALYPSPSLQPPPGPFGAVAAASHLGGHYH
How it was run: (§1)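 Human transcription factors carrying a GST fusion were produced in yeast, bound to glutathione beads, tagged with DNA barcodes and pooled together with a tag-only sample. Each pool was held with 200 nmole of a random double-stranded 16-mer DNA library in Tris/NaCl/DTT/glycerol buffer for 30 min at room temperature, then washed, crosslinked in 0.1% formaldehyde, proximity-ligated with BsaI/T4 ligase (1 h, 37 °C), PCR-amplified and sequenced on an Illumina NextSeq500. Binding signal is the read frequency of each hexamer for a given factor divided by its frequency in the tag-only sample.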

[2] = molecular target: ETV5 (Homo sapiens, UniProt P41161 1-510); conditions: protein: recombinant; tags: N-terminal GST; dsDNA, one strand shown
How it was run: as §1

[3] = molecular target: HSF1 (Homo sapiens, UniProt Q00613 1-529); conditions: protein: recombinant; tags: N-terminal GST; chain copies: 3; dsDNA, one strand shown
How it was run: as §1

[4] = molecular target: T2, SPIC (Homo sapiens, UniProt Q8N5J4 1-248); conditions: protein: recombinant; tags: N-terminal GST; dsDNA, one strand shown
T2 sequence: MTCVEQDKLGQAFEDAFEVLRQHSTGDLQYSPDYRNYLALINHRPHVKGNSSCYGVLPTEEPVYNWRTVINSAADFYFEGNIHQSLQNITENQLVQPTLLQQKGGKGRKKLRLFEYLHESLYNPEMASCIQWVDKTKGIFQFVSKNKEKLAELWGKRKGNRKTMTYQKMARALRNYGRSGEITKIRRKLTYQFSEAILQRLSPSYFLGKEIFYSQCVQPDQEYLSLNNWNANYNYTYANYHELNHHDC
How it was run: as §1

[5] = molecular target: ELF4 (Homo sapiens, UniProt Q99607 1-663); conditions: protein: recombinant; tags: N-terminal GST; dsDNA, one strand shown
How it was run: as §1

[6] = molecular target: T3, ELK4 (Homo sapiens, UniProt P28324-2 1-405); conditions: protein: recombinant; tags: N-terminal GST; dsDNA, one strand shown
T3 sequence: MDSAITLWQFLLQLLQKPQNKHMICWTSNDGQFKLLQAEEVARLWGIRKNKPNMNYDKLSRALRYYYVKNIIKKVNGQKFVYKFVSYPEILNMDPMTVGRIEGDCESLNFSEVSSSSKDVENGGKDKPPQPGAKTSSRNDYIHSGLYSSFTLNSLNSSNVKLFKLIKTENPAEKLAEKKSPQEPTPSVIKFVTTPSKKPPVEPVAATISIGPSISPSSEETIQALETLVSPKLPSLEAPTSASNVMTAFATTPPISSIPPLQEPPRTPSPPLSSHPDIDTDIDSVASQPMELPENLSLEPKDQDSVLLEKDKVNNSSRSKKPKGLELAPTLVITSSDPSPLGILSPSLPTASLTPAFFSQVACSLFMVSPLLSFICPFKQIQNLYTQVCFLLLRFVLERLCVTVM
How it was run: as §1

[7] = molecular target: T4, ETV2 (Homo sapiens, UniProt O00321 1-342); conditions: protein: recombinant; tags: N-terminal GST; dsDNA, one strand shown
T4 sequence: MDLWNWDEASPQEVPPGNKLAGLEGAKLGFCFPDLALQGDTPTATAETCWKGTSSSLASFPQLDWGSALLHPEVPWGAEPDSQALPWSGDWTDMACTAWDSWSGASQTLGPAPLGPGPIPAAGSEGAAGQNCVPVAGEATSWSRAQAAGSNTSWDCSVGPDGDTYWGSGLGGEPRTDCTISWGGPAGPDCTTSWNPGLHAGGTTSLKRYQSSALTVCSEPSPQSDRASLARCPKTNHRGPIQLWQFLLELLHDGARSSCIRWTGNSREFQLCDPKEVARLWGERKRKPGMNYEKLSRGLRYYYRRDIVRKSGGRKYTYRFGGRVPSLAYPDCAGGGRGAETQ
How it was run: as §1

[8] = molecular target: T5, ELF3 (Homo sapiens, UniProt P78545 1-371); conditions: protein: recombinant; tags: N-terminal GST; dsDNA, one strand shown
T5 sequence: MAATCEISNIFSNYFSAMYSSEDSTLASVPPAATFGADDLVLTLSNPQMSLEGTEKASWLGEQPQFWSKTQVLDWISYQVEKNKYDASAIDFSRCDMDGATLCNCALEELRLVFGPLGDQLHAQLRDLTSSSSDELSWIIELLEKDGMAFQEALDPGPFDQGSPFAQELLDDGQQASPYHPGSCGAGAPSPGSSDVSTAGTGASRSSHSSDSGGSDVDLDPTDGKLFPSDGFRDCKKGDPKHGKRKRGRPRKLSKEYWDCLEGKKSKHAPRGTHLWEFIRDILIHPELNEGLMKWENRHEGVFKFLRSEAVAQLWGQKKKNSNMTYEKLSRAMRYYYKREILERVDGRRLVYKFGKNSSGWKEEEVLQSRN
How it was run: as §1

[9] = molecular target: CRX (Homo sapiens, UniProt O43186 1-299); conditions: protein: recombinant; tags: N-terminal GST; dsDNA, one strand shown
How it was run: as §1

[10] = molecular target: ETV1 (Homo sapiens, UniProt P50549 1-477); conditions: protein: recombinant; tags: N-terminal GST; dsDNA, one strand shown
How it was run: as §1

[11] = molecular target: T6, ERF (Homo sapiens, UniProt P50548 1-548); conditions: protein: recombinant; tags: N-terminal GST; dsDNA, one strand shown
T6 sequence: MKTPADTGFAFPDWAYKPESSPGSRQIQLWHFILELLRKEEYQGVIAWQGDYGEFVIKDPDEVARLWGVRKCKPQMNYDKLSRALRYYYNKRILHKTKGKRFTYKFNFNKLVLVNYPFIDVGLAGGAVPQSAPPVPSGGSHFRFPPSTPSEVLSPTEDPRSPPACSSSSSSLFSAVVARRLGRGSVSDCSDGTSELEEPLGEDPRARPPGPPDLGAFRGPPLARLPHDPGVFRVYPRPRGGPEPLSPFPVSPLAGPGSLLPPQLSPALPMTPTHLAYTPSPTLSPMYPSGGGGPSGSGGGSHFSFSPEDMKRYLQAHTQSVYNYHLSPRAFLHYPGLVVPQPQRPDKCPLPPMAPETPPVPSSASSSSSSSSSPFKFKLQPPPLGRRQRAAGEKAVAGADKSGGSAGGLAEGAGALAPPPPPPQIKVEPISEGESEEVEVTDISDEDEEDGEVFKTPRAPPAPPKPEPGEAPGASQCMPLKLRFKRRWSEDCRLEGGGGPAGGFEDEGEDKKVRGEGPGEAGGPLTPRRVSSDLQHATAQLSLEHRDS
How it was run: as §1

[12] = molecular target: T7, ETV3L (Homo sapiens, UniProt Q6ZN32 1-361); conditions: protein: recombinant; tags: N-terminal GST; dsDNA, one strand shown
T7 sequence: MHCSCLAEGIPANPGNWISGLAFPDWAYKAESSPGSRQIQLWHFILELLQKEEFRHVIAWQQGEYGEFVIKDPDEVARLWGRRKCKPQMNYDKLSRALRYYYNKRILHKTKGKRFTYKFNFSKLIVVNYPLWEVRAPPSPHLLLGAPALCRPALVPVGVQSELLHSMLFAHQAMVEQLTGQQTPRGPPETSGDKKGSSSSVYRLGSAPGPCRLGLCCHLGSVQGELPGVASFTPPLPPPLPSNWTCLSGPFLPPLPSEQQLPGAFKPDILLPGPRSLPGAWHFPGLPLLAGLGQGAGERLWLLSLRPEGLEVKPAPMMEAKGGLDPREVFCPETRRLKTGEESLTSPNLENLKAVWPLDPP
How it was run: as §1

[13] = molecular target: T8, ETS2 (Homo sapiens, UniProt P15036 1-469); conditions: protein: recombinant; tags: N-terminal GST; dsDNA, one strand shown
T8 sequence: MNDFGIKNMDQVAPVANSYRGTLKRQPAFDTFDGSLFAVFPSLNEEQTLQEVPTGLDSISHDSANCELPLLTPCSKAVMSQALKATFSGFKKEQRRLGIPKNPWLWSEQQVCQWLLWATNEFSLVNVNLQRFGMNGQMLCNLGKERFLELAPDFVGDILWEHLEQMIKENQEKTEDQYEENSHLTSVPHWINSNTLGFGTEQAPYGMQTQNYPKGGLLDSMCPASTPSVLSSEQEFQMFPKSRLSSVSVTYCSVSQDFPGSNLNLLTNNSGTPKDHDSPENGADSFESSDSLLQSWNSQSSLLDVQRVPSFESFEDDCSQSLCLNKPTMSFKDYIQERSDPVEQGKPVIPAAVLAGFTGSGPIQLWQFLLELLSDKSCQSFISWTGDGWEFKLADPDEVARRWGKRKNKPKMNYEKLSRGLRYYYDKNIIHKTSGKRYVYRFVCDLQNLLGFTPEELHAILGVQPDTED
How it was run: as §1

[14] = molecular target: T9, SPDEF (Homo sapiens, UniProt O95238 1-335); conditions: protein: recombinant; tags: N-terminal GST; dsDNA, one strand shown
T9 sequence: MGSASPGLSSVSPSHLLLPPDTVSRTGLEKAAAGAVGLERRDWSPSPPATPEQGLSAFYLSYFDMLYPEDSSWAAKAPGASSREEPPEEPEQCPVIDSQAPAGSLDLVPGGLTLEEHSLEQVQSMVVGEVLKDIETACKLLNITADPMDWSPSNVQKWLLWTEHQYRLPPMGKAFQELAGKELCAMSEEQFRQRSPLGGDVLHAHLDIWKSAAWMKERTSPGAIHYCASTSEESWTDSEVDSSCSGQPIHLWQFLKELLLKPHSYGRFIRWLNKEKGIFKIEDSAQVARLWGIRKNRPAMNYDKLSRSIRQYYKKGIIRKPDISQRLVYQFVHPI
How it was run: as §1

[15] = molecular target: T10, ETV7 (Homo sapiens, UniProt Q9Y603 1-341); conditions: protein: recombinant; tags: N-terminal GST; dsDNA, one strand shown
T10 sequence: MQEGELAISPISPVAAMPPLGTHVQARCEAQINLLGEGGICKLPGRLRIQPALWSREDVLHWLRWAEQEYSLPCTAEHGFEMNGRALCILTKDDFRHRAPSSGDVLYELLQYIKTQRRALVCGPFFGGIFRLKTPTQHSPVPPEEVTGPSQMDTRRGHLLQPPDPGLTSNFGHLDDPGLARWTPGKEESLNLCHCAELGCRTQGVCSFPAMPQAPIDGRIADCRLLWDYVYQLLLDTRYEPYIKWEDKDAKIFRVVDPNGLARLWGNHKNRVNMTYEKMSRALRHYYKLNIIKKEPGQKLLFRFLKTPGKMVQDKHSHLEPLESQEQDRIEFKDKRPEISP
How it was run: as §1

[16] = molecular target: T11, ELF5 (Homo sapiens, UniProt Q9UKW6-2 1-255); conditions: protein: recombinant; tags: N-terminal GST; dsDNA, one strand shown
T11 sequence: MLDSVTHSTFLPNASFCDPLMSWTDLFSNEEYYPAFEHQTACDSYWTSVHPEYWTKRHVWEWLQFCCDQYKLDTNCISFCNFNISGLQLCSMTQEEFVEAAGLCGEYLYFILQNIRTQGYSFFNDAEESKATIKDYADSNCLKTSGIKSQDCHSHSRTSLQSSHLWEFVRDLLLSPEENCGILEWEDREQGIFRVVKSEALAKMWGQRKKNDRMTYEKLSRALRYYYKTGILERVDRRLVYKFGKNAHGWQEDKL
How it was run: as §1

[17] = molecular target: T12, ETV3 (Homo sapiens, UniProt P41162-2 1-143); conditions: protein: recombinant; tags: N-terminal GST; dsDNA, one strand shown
T12 sequence: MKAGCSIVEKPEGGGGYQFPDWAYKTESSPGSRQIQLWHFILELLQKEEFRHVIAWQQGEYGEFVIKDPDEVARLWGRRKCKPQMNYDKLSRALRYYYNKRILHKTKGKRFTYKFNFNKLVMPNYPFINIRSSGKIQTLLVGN
How it was run: as §1

[18] = molecular target: ETV6 (Homo sapiens, UniProt P41212 1-452); conditions: protein: recombinant; tags: N-terminal GST; dsDNA, one strand shown
How it was run: as §1

Chain of ETV1 (P50549 whole entry): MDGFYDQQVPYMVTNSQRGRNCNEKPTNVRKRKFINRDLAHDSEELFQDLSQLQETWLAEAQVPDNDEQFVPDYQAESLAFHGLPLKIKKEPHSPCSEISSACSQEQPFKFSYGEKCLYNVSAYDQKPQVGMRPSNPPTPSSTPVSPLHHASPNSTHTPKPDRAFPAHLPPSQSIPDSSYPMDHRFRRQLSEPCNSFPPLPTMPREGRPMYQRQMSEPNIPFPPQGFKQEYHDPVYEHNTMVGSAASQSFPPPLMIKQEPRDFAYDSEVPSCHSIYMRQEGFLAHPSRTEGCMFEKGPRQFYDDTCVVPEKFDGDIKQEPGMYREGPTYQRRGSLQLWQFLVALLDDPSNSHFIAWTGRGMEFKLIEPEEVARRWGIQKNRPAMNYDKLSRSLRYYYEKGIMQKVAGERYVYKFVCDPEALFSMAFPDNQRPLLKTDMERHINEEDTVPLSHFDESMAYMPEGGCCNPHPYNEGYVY
Chain of ETV5 (P41161 whole entry): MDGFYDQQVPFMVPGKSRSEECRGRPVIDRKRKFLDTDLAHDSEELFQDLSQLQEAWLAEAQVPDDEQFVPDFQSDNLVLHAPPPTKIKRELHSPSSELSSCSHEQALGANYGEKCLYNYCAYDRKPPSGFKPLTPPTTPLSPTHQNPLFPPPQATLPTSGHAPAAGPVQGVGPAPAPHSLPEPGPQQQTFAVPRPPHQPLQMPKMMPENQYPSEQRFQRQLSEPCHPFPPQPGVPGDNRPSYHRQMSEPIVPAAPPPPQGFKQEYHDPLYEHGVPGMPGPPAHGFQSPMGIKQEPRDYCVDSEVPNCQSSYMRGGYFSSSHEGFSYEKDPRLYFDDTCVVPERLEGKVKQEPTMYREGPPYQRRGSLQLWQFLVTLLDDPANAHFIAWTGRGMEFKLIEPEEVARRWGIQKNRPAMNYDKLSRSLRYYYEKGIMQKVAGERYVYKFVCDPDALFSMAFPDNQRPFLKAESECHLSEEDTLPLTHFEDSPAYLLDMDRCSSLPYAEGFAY
Chain of HSF1 (Q00613 whole entry): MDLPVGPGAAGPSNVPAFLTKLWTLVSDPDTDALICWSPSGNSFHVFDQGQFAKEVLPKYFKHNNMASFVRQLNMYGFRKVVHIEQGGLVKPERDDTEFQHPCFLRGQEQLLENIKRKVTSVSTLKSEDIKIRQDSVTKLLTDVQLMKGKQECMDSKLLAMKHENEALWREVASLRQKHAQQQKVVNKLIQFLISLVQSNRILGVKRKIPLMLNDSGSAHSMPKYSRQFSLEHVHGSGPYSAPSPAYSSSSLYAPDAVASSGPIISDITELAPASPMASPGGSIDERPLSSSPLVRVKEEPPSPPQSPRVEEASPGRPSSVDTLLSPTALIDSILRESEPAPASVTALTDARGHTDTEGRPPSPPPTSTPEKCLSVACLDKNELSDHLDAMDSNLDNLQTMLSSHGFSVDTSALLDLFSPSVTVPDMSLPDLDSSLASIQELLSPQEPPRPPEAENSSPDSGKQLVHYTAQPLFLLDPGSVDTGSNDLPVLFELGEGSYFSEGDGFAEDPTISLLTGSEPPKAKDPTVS
Chain of ETV6 (P41212 whole entry): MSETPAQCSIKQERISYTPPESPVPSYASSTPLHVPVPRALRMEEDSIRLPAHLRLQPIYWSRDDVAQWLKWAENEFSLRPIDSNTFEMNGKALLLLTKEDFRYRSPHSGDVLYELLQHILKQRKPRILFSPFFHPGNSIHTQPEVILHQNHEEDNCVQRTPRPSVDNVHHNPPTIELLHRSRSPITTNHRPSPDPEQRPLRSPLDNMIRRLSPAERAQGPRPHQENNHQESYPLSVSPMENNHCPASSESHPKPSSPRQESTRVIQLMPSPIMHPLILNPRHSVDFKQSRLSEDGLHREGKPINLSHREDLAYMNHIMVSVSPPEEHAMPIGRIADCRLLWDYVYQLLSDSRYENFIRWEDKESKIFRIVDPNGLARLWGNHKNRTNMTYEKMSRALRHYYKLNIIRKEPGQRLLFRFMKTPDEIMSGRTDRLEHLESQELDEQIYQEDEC
Chain of CRX (O43186 whole entry): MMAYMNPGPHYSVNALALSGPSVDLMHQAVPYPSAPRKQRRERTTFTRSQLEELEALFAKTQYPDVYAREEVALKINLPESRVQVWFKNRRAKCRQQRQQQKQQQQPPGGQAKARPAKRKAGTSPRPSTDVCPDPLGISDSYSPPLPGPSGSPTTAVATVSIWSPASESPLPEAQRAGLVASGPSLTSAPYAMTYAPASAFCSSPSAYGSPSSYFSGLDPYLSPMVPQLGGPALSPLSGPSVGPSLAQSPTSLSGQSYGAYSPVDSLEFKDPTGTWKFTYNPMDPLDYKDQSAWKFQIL
Chain of ELF4 (Q99607 whole entry): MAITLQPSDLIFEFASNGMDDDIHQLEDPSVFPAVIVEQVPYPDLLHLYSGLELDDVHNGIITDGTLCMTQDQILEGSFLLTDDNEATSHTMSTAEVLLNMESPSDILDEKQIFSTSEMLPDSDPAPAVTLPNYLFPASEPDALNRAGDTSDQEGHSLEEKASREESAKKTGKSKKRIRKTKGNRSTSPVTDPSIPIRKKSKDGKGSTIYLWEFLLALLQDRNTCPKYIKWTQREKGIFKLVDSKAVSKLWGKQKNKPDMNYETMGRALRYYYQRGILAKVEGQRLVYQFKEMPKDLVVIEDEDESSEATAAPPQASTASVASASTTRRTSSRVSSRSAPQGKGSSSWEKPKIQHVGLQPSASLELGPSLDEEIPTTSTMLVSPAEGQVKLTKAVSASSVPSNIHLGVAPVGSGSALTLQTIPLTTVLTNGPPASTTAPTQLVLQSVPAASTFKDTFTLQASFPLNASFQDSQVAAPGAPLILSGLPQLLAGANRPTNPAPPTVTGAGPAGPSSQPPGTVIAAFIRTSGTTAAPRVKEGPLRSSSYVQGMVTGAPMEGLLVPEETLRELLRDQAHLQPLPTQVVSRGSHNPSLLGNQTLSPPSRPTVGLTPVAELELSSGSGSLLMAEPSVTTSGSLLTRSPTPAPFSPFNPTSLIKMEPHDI

Question: How did the binding signal [1] turn out when CTCTAC was run?
Answer: 1.57 fold enrichment (6-mer frequency, TF over GST control)

Question: And the binding signal [2]?
Answer: 1.33 fold enrichment (6-mer frequency, TF over GST control)

Question: What about the binding signal [3] of the same sequence?
Answer: 1.37 fold enrichment (6-mer frequency, TF over GST control)

Question: And the binding signal [4]?
Answer: 1.51 fold enrichment (6-mer frequency, TF over GST control)

Question: What about the binding signal [5] of the same sequence?
Answer: 1.46 fold enrichment (6-mer frequency, TF over GST control)

Question: And the binding signal [6]?
Answer: 1.38 fold enrichment (6-mer frequency, TF over GST control)

Question: And the binding signal [7]?
Answer: 1.35 fold enrichment (6-mer frequency, TF over GST control)

Question: What about the binding signal [8] of the same sequence?
Answer: 1.47 fold enrichment (6-mer frequency, TF over GST control)

Question: And the binding signal [9]?
Answer: 1.18 fold enrichment (6-mer frequency, TF over GST control)

Question: And the binding signal [10]?
Answer: 1.4 fold enrichment (6-mer frequency, TF over GST control)

Question: What about the binding signal [11] of the same sequence?
Answer: 1.45 fold enrichment (6-mer frequency, TF over GST control)

Question: What about the binding signal [12] of the same sequence?
Answer: 1.66 fold enrichment (6-mer frequency, TF over GST control)

Question: And the binding signal [13]?
Answer: 1.48 fold enrichment (6-mer frequency, TF over GST control)

Question: What about the binding signal [14] of the same sequence?
Answer: 1.54 fold enrichment (6-mer frequency, TF over GST control)

Question: What about the binding signal [15] of the same sequence?
Answer: 1.28 fold enrichment (6-mer frequency, TF over GST control)

Question: What about the binding signal [16] of the same sequence?
Answer: 1.52 fold enrichment (6-mer frequency, TF over GST control)

Question: And the binding signal [17]?
Answer: 1.51 fold enrichment (6-mer frequency, TF over GST control)

Question: What about the binding signal [18] of the same sequence?
Answer: 1.43 fold enrichment (6-mer frequency, TF over GST control)
